Source: PubChem BioAssay AID1053173 (Broad Institute, 2014)
Hit rate of the full screen: of about 1,500 compounds, about 390 (26%) were called active. How the calls were made is not given here. The list is a sample of the results. Results with a measured potency or affinity are listed apart.

target: Histone-lysine N-methyltransferase NSD2 (Homo sapiens) (UniProt O96028); test: NSD2 methyltransferase inhibitors, dose response, biochemical, AlphaScreen, cherry-picked samples (AID 1053173); details: NSD2 H4 peptide methylation, 120 min; series mostly up to 10 µM
Sequence (O96028 whole entry, looked up): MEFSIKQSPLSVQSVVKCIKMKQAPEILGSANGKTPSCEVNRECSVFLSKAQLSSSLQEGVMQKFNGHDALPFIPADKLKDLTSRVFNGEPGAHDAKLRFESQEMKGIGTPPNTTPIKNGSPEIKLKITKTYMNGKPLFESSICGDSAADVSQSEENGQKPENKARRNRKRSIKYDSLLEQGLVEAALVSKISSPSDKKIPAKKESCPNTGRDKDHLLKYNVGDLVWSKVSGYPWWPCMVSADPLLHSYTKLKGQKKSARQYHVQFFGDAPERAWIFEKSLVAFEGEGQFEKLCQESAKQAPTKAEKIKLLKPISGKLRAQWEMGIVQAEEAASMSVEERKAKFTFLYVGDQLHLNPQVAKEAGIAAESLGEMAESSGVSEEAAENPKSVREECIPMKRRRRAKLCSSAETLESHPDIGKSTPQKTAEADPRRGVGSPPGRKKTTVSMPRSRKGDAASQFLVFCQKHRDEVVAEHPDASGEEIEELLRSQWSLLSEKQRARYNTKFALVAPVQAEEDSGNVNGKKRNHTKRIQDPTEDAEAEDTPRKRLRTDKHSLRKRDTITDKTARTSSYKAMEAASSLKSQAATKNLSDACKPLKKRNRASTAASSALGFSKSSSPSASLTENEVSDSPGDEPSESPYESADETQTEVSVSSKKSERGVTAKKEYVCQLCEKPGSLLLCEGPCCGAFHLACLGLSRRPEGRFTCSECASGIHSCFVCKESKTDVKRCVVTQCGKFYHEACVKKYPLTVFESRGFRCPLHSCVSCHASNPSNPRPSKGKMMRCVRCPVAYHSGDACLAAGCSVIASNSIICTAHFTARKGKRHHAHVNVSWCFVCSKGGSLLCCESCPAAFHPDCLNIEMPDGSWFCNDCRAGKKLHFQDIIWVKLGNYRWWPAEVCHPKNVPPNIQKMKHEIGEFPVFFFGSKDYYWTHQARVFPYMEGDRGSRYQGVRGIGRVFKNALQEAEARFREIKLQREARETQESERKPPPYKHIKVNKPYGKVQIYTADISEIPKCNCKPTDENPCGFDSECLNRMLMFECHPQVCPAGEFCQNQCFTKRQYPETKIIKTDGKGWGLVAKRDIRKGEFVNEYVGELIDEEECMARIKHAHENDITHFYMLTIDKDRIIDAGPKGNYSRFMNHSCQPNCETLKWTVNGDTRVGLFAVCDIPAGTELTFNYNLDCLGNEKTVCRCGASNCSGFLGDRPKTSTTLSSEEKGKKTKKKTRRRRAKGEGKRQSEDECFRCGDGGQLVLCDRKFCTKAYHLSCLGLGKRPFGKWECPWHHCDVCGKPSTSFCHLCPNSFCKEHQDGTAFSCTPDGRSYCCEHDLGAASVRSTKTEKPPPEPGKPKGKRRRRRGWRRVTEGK

outcome, inactive:
Nc1nc(Nc2ccccc2F)nc(NCCO)c1[N+](=O)[O-]
CCCCn1c(=O)[nH]c2nc3cc(N)ccc3nc2c1=O
COc1ccc(C(=O)NCc2nnc(SCC(=O)Nc3cc(C)cc(C)c3)o2)cc1OC
COc1ccc(/C=N/Nc2nnc(C)n2N)cc1OC
Cc1nnc(N/N=C/c2ccccc2O)n1N
CN(C)S(=O)(=O)c1ccc(NC(=O)CCNC(=O)c2ccco2)cc1
CC(=O)c1cccc(NC(=O)CC2CCCC2)c1
Cc1nc2ccc(S(=O)(=O)N3CCCCC3)cc2s1
CC(=O)NCCN1C(=O)C2C3c4ccccc4C(c4ccccc43)C2C1=O (centres undefined)
CCOC(=O)c1sc2nc(C)nc(NC3CCC(O)CC3)c2c1C (centres undefined)
CCCCC(=O)OCc1cn(-c2ccc(Cl)cc2)nn1
Cc1cccc(NC(=O)C2CCN(C(=O)NCc3ccccc3)CC2)c1C
CN1C(=O)C(CCC(=O)O)NC1=S (centres undefined)
Cc1cccc(NC(=O)CSCC(=O)NCc2cccc(C(F)(F)F)c2)c1
O=C(NCCCO)c1ccc2nc(-c3ccco3)c(-c3ccco3)nc2c1
O=C(O)c1cc(-c2ccco2)nn1-c1ccc(Cl)cc1
O=C1CCN(Cc2ccccc2)N1
COc1ccc2c(c1)Cc1sc(NC(=O)c3cccs3)nc1-2
COc1ccc(C(=O)OCC(=O)Nc2c(C)n(C)n(-c3ccccc3)c2=O)cc1
O=Nc1ccc(O)c2ncccc12
Cc1ccc(C#N)c(SCc2ccccc2F)n1
O=c1[nH]c(NCCO)c(N=Cc2ccccc2)c(=O)[nH]1
COc1ccc(C2CCc3cc4c(cc3C2=NOC(C)=O)OCO4)cc1OC (centres undefined)
Cc1cc(C)n(CC(O)COc2c(C)cccc2C)n1 (centres undefined)
O=C(CN1CCOCC1)NCCNC(=O)CN1CCOCC1
CCNC(=O)C1(C)CCCN(C(=O)c2ccc3ccccc3n2)C1 (centres undefined)
NC(=O)COC(=O)c1ccc(Cl)c(S(=O)(=O)N2CCN(c3ccc(F)cc3)CC2)c1
COc1cc(NC(=O)c2ccccc2)c(OC)cc1NC(=O)CSc1[nH]c(=O)cc(C)c1C#N
Cc1ccc(CC(=O)Nc2nncs2)cc1
CCc1sc(C(=O)Nc2nc(C)cs2)cc1C
Cc1ccc2cccc(OCc3ccc(Br)cc3)c2n1
CC(Nc1ccc2ccccc2c1)C(=O)N/N=C/c1ccncc1 (centres undefined)
Cc1sc2nc[nH]c(=S)c2c1-c1ccccc1
O=c1[nH]nc(Br)c(=O)n1C(c1ccccc1)c1ccccc1
O=C(CSc1nccn1-c1ccc(F)cc1)NCc1ccc(F)cc1
Cc1cccc2c(=O)c(C(=O)NCc3ccc(F)cc3)c[nH]c12
CN(Cc1nc2ccccc2c(=O)[nH]1)C(=O)c1cc2c(s1)CCCCC2
O=C(O)COc1ccccc1/C=N/Nc1ccc(S(=O)(=O)Nc2ccc(Cl)cc2)cc1[N+](=O)[O-]
O=C(NNC(=S)Nc1ccccc1)c1ccco1
O=C(/C=C/c1ccco1)N(c1ccccn1)c1ccccn1
COc1ccc(CCC(=O)Nc2ccc(S(=O)(=O)Nc3nccc(C)n3)cc2)cc1
Cc1cc(NS(=O)(=O)c2ccc(NC(=O)CSc3nnc(-c4ccncc4)n3Cc3ccco3)cc2)nc(C)n1
O=C(Nc1ccccc1C(=O)O)c1cncc(Br)c1
Cn1c(N)c(C#N)c2c(c1=S)CSC(C)(C)C2
CCN(C(=O)/C=C/c1ccc2c(c1)OCO2)c1ccccc1
CC(=O)Nc1ccc(S(=O)(=O)NCCSCc2c(Cl)cccc2Cl)cc1
NS(=O)(=O)c1ccc(N/N=C/c2ccc(O)c(O)c2O)c([N+](=O)[O-])c1
CCCCn1c(Cn2nc(C(=O)O)c3ccccc3c2=O)nc2cc(S(N)(=O)=O)ccc21
N#Cc1c2nc3ccccc3nc2n2cc(NC(=O)c3ccc(F)cc3)ccc12
CCOC(=O)c1nnn(-c2nonc2OC)c1-c1ccccc1
N#Cc1c(N)n(-c2ccc(C(=O)O)cc2)c2nc3ccccc3nc12
C=CCn1c(NS(=O)(=O)c2ccccc2)c(S(=O)(=O)c2ccc(C)cc2)c2nc3ccccc3nc21
CCCCn1c(NS(=O)(=O)c2ccccc2)c(S(=O)(=O)c2ccc(C)cc2)c2nc3ccccc3nc21
COc1ccccc1N1CCN(C2CCN(C(=O)c3cccc(F)c3)CC2)CC1
Cc1cccc(NCCNc2cccc(C)c2)c1
COc1cnc(-c2ccccn2)nc1Oc1cccc(C(F)(F)F)c1
COc1cccc(CNC(=O)CSc2nnc3c(n2)[nH]c2ccccc23)c1
CCOc1ccc(S(=O)(=O)N2CCCC(C(=O)NCCN3CCOCC3)C2)cc1Cl (centres undefined)
CNC(=O)COC(=O)/C=C/c1cccs1
Cc1ccc(S(=O)(=O)N2CCC(NC(=O)c3cccnc3)CC2)cc1Cl
COc1cccc(C(C(=O)NC2CCCC2)N(C(=O)c2csnn2)C2CC2)c1 (centres undefined)
CCc1c(C)nc2ncnn2c1Nc1ccc(C)cc1
CCC(=O)N1CCN(c2ccc(Cl)cc2NC(=O)c2ccc(Br)o2)CC1
COc1ccccc1N1CCN(S(=O)(=O)CCNC(=O)c2ccc(Br)o2)CC1
CCCCn1nnc(NC(=O)c2ccco2)n1
Nc1nc(COC(=O)c2ccco2)nc(Nc2ccccc2)n1
Cc1cc(C)n(-c2nc(NCC(C)O)c3c4c(sc3n2)COC(C)(C)C4)n1 (centres undefined)
CC(=O)C1=C(O)C(=O)N(CCc2c[nH]c3ccccc23)C1c1ccco1 (centres undefined)
Oc1cccc2c(NC(=S)Nc3ccc(OC(F)F)cc3)cccc12
COc1ccc(-c2nnc(SCC(=O)c3ccc(O)cc3O)o2)cc1
CCCc1cc(=O)[nH]c(SCc2cc(=O)oc3cc(C)c(C(C)C)cc23)n1
CC(=O)c1ccc(N2CCN(C(=O)[C@H](C)NC(=O)c3ccccc3Cl)CC2)cc1
COc1cc(-c2nnn(Cc3ccccc3C)n2)cc(OC)c1OC
O=C1Nc2cc(C(=O)N3CCC(N4CCCCC4)CC3)ccc2S/C1=C\c1ccccc1
CCCc1[nH]n(-c2nc3ccccc3s2)c(=O)c1C=NCCCN(CC)CC
O=C(CSc1ccc(-c2cccnc2)nn1)N1CCCC1
CCn1c(-c2cc3c(C(F)(F)F)nn(C)c3s2)n[nH]c1=S
Cc1ccc(Sc2ncccc2C(N)=O)cc1
Cc1cc(C)cc(NC(=O)C2C3C=CC4(O3)C2C(=O)N(CCCN2CCCC2)C4C(=O)NC2CCCC(C)C2C)c1 (centres undefined)
CCOC(=O)Cn1ncc(-c2ccccc2)c1N
Cc1cc(-c2ccc(C)c(S(=O)(=O)N3CCN(c4ccccn4)CC3)c2)on1
C/C(=C\C(=O)c1ccccc1)Nc1ccc(O)cc1
Clc1cccc(N2CCN(CCCN3CCN(c4ccccc4)CC3)CC2)c1
Fc1ccccc1NC(=S)Nc1cccc2cnccc12
